Shown are actives, neighbours in structure and some others; about 2.3% of the full set was active somewhere.
Nrf2 inh = blocks Nrf2 signaling; A549 ARE-Fluc reporter, luciferase luminescence, 18-24 h; Potency, µM (top dose mostly 46 µM), most hits filed as inhibitors; 360,000 tested, 2.1% active; AID 504444; note: nearly all actives have a fitted effect of over 60% in size
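A549 ARE_Fluc cells, 5000/well, 5% FBS OPTI-MEM; compounds in dose-response, 18-24 h at 37 °C/5% CO2; CellTiter-Fluor viability read (Ex 405/Em 525), then BugLite luciferase luminescence = Nrf2 activity.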
Nrf2 activator = activators of Nrf2 (ARE) signaling | AID 624171 | AREc32 ARE-luciferase reporter (MCF7-derived line), luminescence, 24 h | 410,000 tested, 0.31% active | Potency, µM (series often up to 46.1 µM), most hits filed as activators; note: nearly all actives have a fitted effect of over 65% in size
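Cells of the AREc32 ARE-luciferase line are plated in OPTI-MEM containing 5% FBS and left overnight at 37 deg C. Compounds are pinned in, incubation continues 24 hr, and firefly luciferase signal is then measured.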
Rango release inh = inhibition of RanGTP-driven Rango-importin beta dissociation; Biochemical FRET Rango-importin beta, RanGTP-induced dissociation; Potency, µM (highest dose often 46.1 µM); 340,000 tested, 0.071% active; AID 540253; calls by dose curve; note: nearly all actives have a fitted effect of over 45% in size
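Compounds sat 5 min at room temperature with 0.1 uM Rango biosensor plus 0.25 uM importin beta, then FRET pre-read. RanGTP-RCC1 (0.6 uM Ran, 2mM GTP, 0.2 uM RCC1) added for 45 min, and the CFP/YFP post-read measured blocked complex dissociation.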
A549 viability = kills or reduces viability of A549 cells in Nrf2 counter-screen. A549 ARE-Fluc cells, CellTiter-Fluor viability, 18-24 h. Potency, µM (top dose mostly 46 µM), usual class: inhibitors. AID 504648. 390,000 tested, 0.16% active
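A549 ARE-Fluc cells in 5% FBS OPTI-MEM, 5000 cells/well, rested 2 h then exposed to compounds in concentration-response for 18-24 h at 37 °C. Viability by CellTiter-Fluor fluorescence (Ex 405/Em 525) after 30 min; luciferase luminescence (BugLite, 15 min, RT) read afterwards.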
Rango-impB inh = Rango-importin beta binding inhibition; Q14974; 340,000 tested, 0.031% active; Rango CFP/YFP FRET sensor + importin beta, 45 min; Potency, µM (doses to about 92.2 µM); calls by dose curve; note: nearly all actives have a fitted effect of over 15% in size
Target sequence (Q14974 whole entry, looked up): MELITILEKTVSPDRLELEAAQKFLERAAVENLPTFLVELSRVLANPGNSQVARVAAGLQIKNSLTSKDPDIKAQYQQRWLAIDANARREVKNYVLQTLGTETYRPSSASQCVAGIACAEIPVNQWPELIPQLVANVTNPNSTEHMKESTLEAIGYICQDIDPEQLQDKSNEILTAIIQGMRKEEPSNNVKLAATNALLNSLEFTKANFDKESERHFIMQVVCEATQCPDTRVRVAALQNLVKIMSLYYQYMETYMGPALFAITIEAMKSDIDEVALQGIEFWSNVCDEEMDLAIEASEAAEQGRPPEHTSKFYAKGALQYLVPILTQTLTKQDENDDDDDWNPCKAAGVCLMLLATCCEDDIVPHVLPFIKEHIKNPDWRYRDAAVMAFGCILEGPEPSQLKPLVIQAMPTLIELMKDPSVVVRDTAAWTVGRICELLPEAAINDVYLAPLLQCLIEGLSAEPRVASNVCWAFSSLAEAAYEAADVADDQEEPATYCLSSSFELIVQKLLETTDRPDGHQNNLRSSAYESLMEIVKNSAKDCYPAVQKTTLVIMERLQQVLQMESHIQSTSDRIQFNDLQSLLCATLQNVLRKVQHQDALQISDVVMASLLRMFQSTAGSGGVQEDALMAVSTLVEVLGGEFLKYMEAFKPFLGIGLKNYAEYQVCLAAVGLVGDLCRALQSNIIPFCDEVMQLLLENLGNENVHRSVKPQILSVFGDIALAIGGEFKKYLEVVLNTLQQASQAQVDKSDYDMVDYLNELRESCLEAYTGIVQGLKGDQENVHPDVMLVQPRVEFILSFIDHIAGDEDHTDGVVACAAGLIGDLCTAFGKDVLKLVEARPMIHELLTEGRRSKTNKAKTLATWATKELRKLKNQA
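Inhibition scored from the CFP 486 nm/YFP 530 nm FRET ratio 45 min after adding 0.125 microM importin beta to 50 nM Rango biosensor preincubated 5 min with compound (room temperature, PBS with DTT, Tween-20, BSA). No-importin wells as positive control.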
Hits are given with their value; – = inactive; ? = inconclusive; · = not tested or not shown; [ ] = remark or other dose. Unless noted, calls come from the whole dose curve; as a rule, active = well fitted curve in the direction sought with a large enough effect; inconclusive = small, poorly fitted or top-dose-only effect, or another doubt; inactive = no such curve, though single readings can be large; an effect the other way counts as inactive or inconclusive.

SMILES	Nrf2 inh	Nrf2 activator	Rango release inh	A549 viability	Rango-impB inh
COc1cc2c[n+](C)c3c4ccccc4ccc3c2cc1OC	16.4µM	–	–	–	–
C/C(=N\N=C(/N)c1nonc1N)c1ccc2c(c1)OCO2	?	–	–	–	–
N#CCCN(C(=O)CSc1nc2nc(-c3cccs3)cc(C(F)(F)F)c2c(=O)[nH]1)c1ccccc1	21µM	–	–	–	?
CN1c2ccccc2C(C)(C)C12C=Nc1c(cc(N3CCOCC3)c3ccccc13)O2 (centres undefined)	–	–	?	–	?
CCc1ccc(OC)c(S(=O)(=O)Nc2ccc(Cc3ccncc3)cc2)c1	18µM	–	–	–	–
COc1cccc(Cl)c1NC(=O)N1CCN(c2ccnc3cc(Cl)ccc23)CC1	23µM	–	?	–	–
Cc1ccc(C)c(Nc2nc3c(S(=O)(=O)c4ccc(Br)cc4)nnn3c3ccsc23)c1	?	–	·	?	·
O=S(=O)(NC1c2cccc3cccc(c23)C1Sc1ncccn1)c1ccccc1 (centres undefined)	–	–	–	–	–
Cc1sc2nc(-c3ccccn3)[nH]c(=O)c2c1-c1ccccc1	12µM	–	–	–	–
CC1CC=CC2C1C(=O)N(Cc1ccccc1)C2c1ccc(C(F)(F)F)cc1 (centres undefined)	–	·	·	–	·
CCN(CC)C(=O)c1c(NC(=O)c2ccccc2)sc(C)c1C	–	–	–	–	–
Nc1sc(-c2ccccc2)cc1C(=O)N/N=C/c1ccc(Cl)cc1	–	–	–	–	–
CCN(C(=O)COC(=O)c1ccc2ccccc2c1)c1c(N)n(Cc2ccccc2)c(=O)[nH]c1=O	23.1µM	–	–	?	–
CC1=C(C(=O)OC2CCCCCC2)C(c2cccc(F)c2F)CC(=O)N1 (centres undefined)	–	–	·	–	·
C[C@H](CO)N1C[C@H](C)[C@@H](CN(C)C(=O)Nc2ccccc2)Oc2ccc(NC(=O)CCC(F)(F)F)cc2C1=O	–	–	–	–	–
CCOC(=O)C(CC)n1cnc2c(nnn2-c2cccc(OC)c2)c1=O (centres undefined)	–	–	–	–	–
COc1cc2c(cc1OC)C(C)N(C(=O)Nc1cc(C)cc(C)c1)CC2 (centres undefined)	–	–	–	–	–
CCOc1ccc(NC(=O)Nc2cccn(Cc3ccccc3)c2=O)cc1	9.2µM	–	–	?	–
CCOc1ccc(NS(=O)(=O)c2ccc(C(=O)N(C)C)s2)cc1	·	–	·	–	·
CC(/C=N/NC(=O)c1cc(-c2ccncc2)nc2ccccc12)=C\c1ccco1	–	?	–	18.4µM	–
Nc1cccc(S(=O)(=O)N2CCN(S(=O)(=O)c3c(F)cccc3F)CC2)c1	–	·	·	–	·
CCCCCCn1c(N2CCN(c3ccccc3)CC2)nc2c1c(=O)n(C)c(=O)n2C	23.1µM	–	–	?	–
Cc1ccc(CC(=O)Nc2ccncc2)cc1	?	–	–	–	–
CCCCn1nc2cc(C(=O)NCc3cc(C(F)(F)F)cc(C(F)(F)F)c3)ccc2c1OCC	18.4µM	–	–	–	–
Cc1ccc(S(=O)(=O)/N=C(\N)Nc2nc(C)c3ccc(C)cc3n2)cc1	8.2µM	–	–	–[1.84 µM]	–
SMILES	Nrf2 inh	Nrf2 activator	Rango release inh	A549 viability	Rango-impB inh
COc1ccc(-n2nnnc2S(=O)(=O)Cc2ccc(C(=O)O)cc2)cc1	?	–	–	–	–
Cc1ccc(S(=O)(=O)Nc2ccc(NC(=O)Nc3cccc(C(F)(F)F)c3)cc2)cc1	18µM	–	–	?	–
Cc1ccc(-n2nc3c(=O)n(C(C)C(=O)NCCC4=CCCCC4)nc(C)c3c2C)cc1 (centres undefined)	21µM	–	–	–	–
COc1cc(C(=O)Nc2ccc3oc(-c4cccnc4)nc3c2)cc(OC)c1OC	?	–	–	–	–
CN(C(=O)c1ccco1)c1nnc(-c2ccc(F)cc2)s1	–	7.08µM	–	–	–
O=C1CCc2cc(S(=O)(=O)Nc3cccc(C(F)(F)F)c3)ccc2N1	?	·	·	–	·
O=C(c1cc2c(s1)-c1ccccc1S(=O)(=O)C2)N1CCN(Cc2ccccc2)CC1	18µM	–	–	–	?
COc1ccc(NC(=S)N(CCc2c(C)[nH]c3ccc(C)cc23)Cc2cccnc2)cc1	20.6µM	–	–	?	–
O=C(NN1CCCCC1)c1ccc(COc2ccc(Cl)cc2)cc1	–	–	–	–	–
CC(=O)Nc1nc(-c2ccccc2)c(-c2ccccc2)o1	–	–	–	–	–
COc1ccc(NC(=O)C2=CCN(S(=O)(=O)c3ccccc3)CC2)cc1OC	–	–	–	–	–
CCOc1ccccc1-n1c(SCC(=O)Nc2ccccc2C(=O)O)nc2ccccc2c1=O	?	–	–	?	–
Cc1ccc(C(=O)C[n+]2cc(-c3ccc(C)cc3)n3c2CCCCC3)cc1	?	–	–	–	–
O=C(/C=C/c1cccc(O)c1)c1ccc(N2CCOCC2)cc1	–	14µM	–	–	?
O=C(NN/C(=N/S(=O)(=O)c1ccc(Cl)cc1)c1ccccc1)c1cccc(Cl)c1	?	4.47µM	–	–	–
CN(C)/C=C1\N=C(c2ccccc2)OC1=O	–	–	–	–	?
CCCCn1c(SCC(=O)N2c3ccccc3CCc3ccccc32)nc2c1c(=O)n(C)c(=O)n2C	?	–	–	–	–
O=c1c2sc3nc(N4CCOCC4)c4c(c3c2ncn1-c1ccccc1)CCCC4	13µM	–	–	–	–
C=CCn1c(C)cc(C(=O)Cn2nc(C(=O)O)c3ccccc3c2=O)c1C	15µM	–	–	–	–
COc1ccccc1Nc1nn2c(=O)c3ccc(C(=O)NCc4cccs4)cc3nc2s1	·	–	·	7.3µM	·
CC1(C)Cc2c(sc3[nH]c(=S)n(Cc4ccccc4)c(=O)c23)CO1	16.4µM	–	–	?	–
O=C(NC1CCCCC1)C(c1ccc2ncccc2c1)N(Cc1ccccc1)C(=O)c1cccs1 (centres undefined)	18µM	–	–	–	–
O=C(CNC(=O)C1CCCC1)OC(C(=O)Nc1cc(C(F)(F)F)ccc1Cl)c1ccccc1 (centres undefined)	–	·	·	–	·
CC(=O)c1ccc(OCCCC(=O)N2CCN(S(=O)(=O)c3ccc(C(C)C)cc3)CC2)cc1	21µM	–	–	–	–
CN(Cc1nccn1C)C(=O)c1cc(COc2cccc(C(F)(F)F)c2)on1	–	–	–	?	–
SMILES	Nrf2 inh	Nrf2 activator	Rango release inh	A549 viability	Rango-impB inh
Cc1ccc(O)c(NC(=O)c2noc3c2CCCCC3)c1	–	?	–	–	–
Oc1ccc(Cl)cc1N=Nc1ccccc1	–	?	–	–	–
COc1ccccc1NC(=O)Cc1csc(NC(=S)Nc2ccccc2)n1	20.6µM	–	–	18.4µM	–
Cc1cc(C)cc(OCC(=O)NNC(=O)c2ccccn2)c1	10.3µM	–	–	–	–
O=S(=O)(CC(CN1CCCCC1)N1CCCCC1)c1ccccc1 (centres undefined)	18.4µM	–	–	?	–
C[n+]1c2n(c3ccccc31)N=C(c1ccc(-c3ccccc3)cc1)CS2	10.3µM	–	–	?	–
O=C1C=C(Nc2cccc(O)c2)CC(c2ccco2)C1 (centres undefined)	–	?	12µM	–	?
Cc1ccccc1Cn1cnc2nc3c(cc2c1=O)CC(C)CC3 (centres undefined)	·	–	·	–	·
COc1cc(/C=C/C(=O)c2ccc3c(c2)OCCO3)cc(Br)c1OCC(=O)N(C)C	21µM	?	?	?	?

Assay outcomes from PubChem BioAssay.
